Assay outcomes as filed in PubChem BioAssay.
Shown are actives, neighbours in structure and some others; about 3.6% of the full set was active somewhere.
Mm-Cpn inhibitor: Inhibitors of TCP-1 ring complex (TRiC) of Methanococcus maripaludis (MmCpn): qHTS. Chaperonin Mm-Cpn (Methanococcus maripaludis). purified Mm-Cpn ATPase, ADP Transcreener TR-FRET. Potency, µM (series often up to 76.9 µM), inactives show at the highest dose activity, negative = inhibition, hits mostly inhibitors. 330,000 tested, 0.031% active. AID 504842, 2011; note: % is set by controls: 0 for no effect and ±100 for the full control effect; nearly all actives have a fitted effect of over 80% in size
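Reaction buffer contained 30 mM Tris pH 7.4, 100 mM KCl, 5 mM MgCl2 and 1 mM DTT. Mm-CPN (25 nM final) hydrolysed 10 uM ATP over 30 min at 37°C; ADP was read by HTRF.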
aSyn yeast inh: qHTS of alpha-syn Inhibitors; Yeast expressing alpha-synuclein, growth rescue, BacTiter-Glo, 24 h; 370,000 tested, 0.14% active; Potency, µM (titrated, usually from 46.1 µM), for inactives: at the highest dose growth rescue (activation), hits mostly activators; note: % of control where 0% means no effect; nearly all actives have a fitted effect of over 65% in size
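Rescue of yeast growth: cells expressing toxic alpha-synuclein, induced in galactose at OD600 0.02, incubated with compound 24 h at 30 C. ATP luminescence quantified growth; inhibitors of toxicity appear as activators.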
ClpP mod: qHTS Assay for Activators of ClpP; Potency, µM (titrated, usually from 57.5 µM), for the others: at the highest dose activity change, negative = active; 340,000 tested, 1.9% active; ATP-dependent Clp protease proteolytic subunit (Bacillus subtilis (strain 168)), P80244; purified B. subtilis ClpP, FRET peptide cleavage, 20 min; active = well fitted falling curve with a large enough effect; inconclusive = small, poorly fitted or top-dose-only effect; inactive = no such curve, though single readings can be large or run the other way; note: the source files actives as falling curves though it sought activators and does not explain the sign; nearly all actives have a fitted effect of over 65% in size
Target sequence (P80244 whole entry, looked up): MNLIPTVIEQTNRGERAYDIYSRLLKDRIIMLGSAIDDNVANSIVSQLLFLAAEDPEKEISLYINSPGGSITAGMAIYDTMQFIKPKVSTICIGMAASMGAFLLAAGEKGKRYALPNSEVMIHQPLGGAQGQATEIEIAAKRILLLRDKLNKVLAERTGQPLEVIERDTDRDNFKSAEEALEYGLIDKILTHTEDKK
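FRET quenching reversal measured ClpP activation: 10 microg/mL B. subtilis ClpP at pH 8 with the FRET-FV decapeptide, read at 430 nm after 320 nm excitation. The 20-min minus 0-min signal was scaled between DMSO/no-enzyme wells and ADEP (5.8 microM final).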
Abeta rescue: qHTS for compounds that reverse cellular toxicity of Amyloid beta (A-beta) peptide in yeast: Primary Screen; yeast expressing A-beta42, growth rescue, OD600, 48 h; response scale: 0% DMSO, 100% iron-clioquinol control; Potency, µM (doses to about 46.1 µM), usual class: activators; 410,000 tested, 0.063% active; note: nearly all actives have a fitted effect of over 55% in size
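Yeast growth medium received pinned compounds, then yeast cells expressing toxic A-beta were added; plates incubated at 30 C for 48 hr. Growth read as absorbance at 600 nm, normalized to DMSO and equimolar FeCl3 plus clioquinol controls.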
FUS yeast rescue: qHTS for Suppressors of FUS Proteinopathy: Primary screen using FUS-linked yeast assay; Potency, µM (top dose mostly 76.6 µM), hits mostly activators; 390,000 tested, 0.24% active; S. cerevisiae FUS-expressing, growth rescue, OD600, 24 h;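 note: plate controls were DMSO vehicle for no effect and reference control for full effect; nearly all actives have a fitted effect of over 55% in size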
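FUS-expressing yeast, raffinose-pregrown, induced in 2% galactose minimal medium at OD 0.005; compounds in a dilution series, 24hr at 30C. Growth restoration read as absorbance at 600 nm. CP55940 positive control, DMSO negative.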
TDP43 rescue: qHTS of TDP-43 Inhibitors; TDP-43 expressing yeast growth rescue, BacTiter-Glo, 24 h; Potency, µM (doses to about 46.1 µM), inactives show top-dose growth rescue (activation), usual class: activators; AID 652104, 2013; 410,000 tested, 1.8% active; note: % of control where 0% means no effect; nearly all actives have a fitted effect of over 50% in size
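Galactose-induced TDP-43 yeast, OD600=0.02, compound pinned; 24 hr, 30 deg C; BacTiter-Glo luminescence for growth. Inhibitors of TDP-43 toxicity read as activators.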
An asterisk follows results filed as active; [ ] = another dose, or the depositor's remark. Unless noted, calls come from the whole dose curve; as a rule, active = well fitted curve in the direction sought with a large enough effect; inconclusive = small, poorly fitted or top-dose-only effect, or another doubt; inactive = no such curve, though single readings can be large; an effect the other way counts as inactive or inconclusive. Potency is the fitted concentration of half-maximal effect.

Cc1cc(NC(=O)/C=C\C(=O)O)c([N+](=O)[O-])cc1C was read as Mm-Cpn inhibitor -5%, aSyn yeast inh 3%, ClpP mod 1%, Abeta rescue inactive, FUS yeast rescue inactive and TDP43 rescue 22µM*.
`CCOC(=O)c1snc(C(=O)NC2CCCCC2)c1N` gave Mm-Cpn inhibitor -3%, aSyn yeast inh -24%, ClpP mod inconclusive, Abeta rescue inactive, FUS yeast rescue inactive and TDP43 rescue 30%.
Screening COc1ccc(S(=O)(=O)N2CCN(Cc3ccccc3OC)CC2)cc1 returned aSyn yeast inh 0%, ClpP mod 1%, Abeta rescue inactive, FUS yeast rescue inactive and TDP43 rescue 8%.
O=C(Oc1ccc(Cl)c2cccnc12)c1ccco1 was read as Mm-Cpn inhibitor 1%, aSyn yeast inh 11%, ClpP mod -1%, Abeta rescue inactive, FUS yeast rescue inactive and TDP43 rescue 32µM*.
For Cc1ccc(S(=O)(=O)NC(CC(=O)NCc2ccco2)c2ccco2)cc1 (stereo not given) the results were Mm-Cpn inhibitor 0%, aSyn yeast inh 8%, ClpP mod -3%, Abeta rescue inactive, FUS yeast rescue inactive and TDP43 rescue 2%.
`CN(C)c1ccc(-c2nc(-c3cccs3)c(-c3cccs3)[nH]2)cc1` gave ClpP mod 11µM*, Abeta rescue inconclusive, FUS yeast rescue inactive and TDP43 rescue inconclusive.
O=C(O)c1ccc(NCc2cccnc2)cc1 was read as Mm-Cpn inhibitor -2%, aSyn yeast inh 3%, ClpP mod -2%, Abeta rescue inactive, FUS yeast rescue inactive and TDP43 rescue -6%.
COc1ccc(OCCn2c(N)nc3ccccc32)cc1 was read as Mm-Cpn inhibitor -1%, aSyn yeast inh -1%, ClpP mod 1%, Abeta rescue inactive, FUS yeast rescue inactive and TDP43 rescue inconclusive.
Screening Cc1ccc(OCC(=O)Nc2ccc3nc(SCC(=O)N4CCOCC4)sc3c2)cc1 returned ClpP mod -1%, Abeta rescue inactive, FUS yeast rescue inactive and TDP43 rescue 13%.
`CCc1ccccc1-n1cnc2cc(C(=O)NC3CCCCCC3)ccc21` gave ClpP mod -1%, Abeta rescue inactive, FUS yeast rescue inconclusive and TDP43 rescue inconclusive.
Cc1cccc(-c2nc(CCNC(=O)Cc3ccccc3)cs2)c1 was read as ClpP mod -9%, Abeta rescue inactive, FUS yeast rescue inactive and TDP43 rescue 16µM*.
`Cc1ccc2nc(-c3ccc(NC(=O)CN(c4ccccc4C)S(C)(=O)=O)cc3)sc2c1` gave Mm-Cpn inhibitor inconclusive, aSyn yeast inh -4%, ClpP mod 25µM*, Abeta rescue inactive[9.22 µM], FUS yeast rescue inactive and TDP43 rescue 3%.
`COc1ccccc1NC(=S)N(Cc1ccccc1)Cc1ccccn1` gave Mm-Cpn inhibitor -1%, aSyn yeast inh 4%, ClpP mod -1%, Abeta rescue inconclusive, FUS yeast rescue inactive and TDP43 rescue 22µM*.
For CC(=O)c1cccc(NC(=S)NC2CCCCC2)c1 the results were Mm-Cpn inhibitor 0%, aSyn yeast inh 8%, ClpP mod 14µM*, Abeta rescue inactive and TDP43 rescue -12%.
`COc1ccc(-c2cc(N3CCCC3)n3ncnc3n2)cc1` gave Mm-Cpn inhibitor 0%, aSyn yeast inh -1%, ClpP mod -21%, Abeta rescue inactive, FUS yeast rescue inactive and TDP43 rescue 13%.
Cc1ccc(C(=O)Nc2nc(-c3ccccn3)cs2)cc1S(=O)(=O)N1CCOCC1 was read as Mm-Cpn inhibitor -9%, aSyn yeast inh 13µM*, ClpP mod -1%, Abeta rescue inactive, FUS yeast rescue inactive and TDP43 rescue inconclusive.
CCOC(=O)CNC(=O)CSc1nc2ncc(Br)cc2[nH]1 was read as Mm-Cpn inhibitor 0%, aSyn yeast inh -7%, ClpP mod 16µM*, Abeta rescue inactive, FUS yeast rescue inactive and TDP43 rescue 14%.
Cc1ccc(SC/C(O)=C(\C#N)c2nc3ccccc3s2)cc1 was read as Mm-Cpn inhibitor -7%, aSyn yeast inh 1%, ClpP mod 25µM*, Abeta rescue inactive, FUS yeast rescue inactive and TDP43 rescue -10%.
For CN1C(=O)Cc2cc(S(=O)(=O)CCC(=O)N3CCN(c4cccc(Cl)c4)CC3)ccc21 the results were ClpP mod -4%, Abeta rescue inactive, FUS yeast rescue inconclusive and TDP43 rescue -5%.
For C=C1NN(Cc2ccc(OC)cc2)C(=O)N1c1ccccc1 the results were aSyn yeast inh 2% and ClpP mod -1%.
Screening O=C1NC(c2ccc3c(c2)OCO3)Nc2ccccc21 (stereo not given) returned Mm-Cpn inhibitor 1%, aSyn yeast inh 10%, ClpP mod 32µM*, Abeta rescue inactive, FUS yeast rescue inactive and TDP43 rescue 1%.
Screening N#Cc1nc(-c2ccco2)oc1N1CCN(c2ccccc2)CC1 returned Mm-Cpn inhibitor -3%, aSyn yeast inh -12%, ClpP mod -6%, Abeta rescue inactive, FUS yeast rescue inactive and TDP43 rescue inconclusive.
COCCN1CC(O)=C(c2nc3ccccc3c(=O)[nH]2)C1=N was read as Mm-Cpn inhibitor -2%, aSyn yeast inh 1%, ClpP mod inconclusive, Abeta rescue inactive, FUS yeast rescue inactive and TDP43 rescue 1%.
For Cc1ccc(NC(=O)C2CCN(c3nc(C)cc(C)n3)CC2)cc1 the results were Mm-Cpn inhibitor -1%, aSyn yeast inh 0%, ClpP mod inconclusive, Abeta rescue inactive, FUS yeast rescue inactive and TDP43 rescue 11%.
CCCc1cc(=O)[nH]c(Nc2ccc(C(=O)O)cc2)n1 was read as ClpP mod -3%, Abeta rescue inactive, FUS yeast rescue inactive and TDP43 rescue 19%.
Screening CCC(C)Nc1nc(C)nc2c1oc1ccccc12 (stereo not given) returned Mm-Cpn inhibitor inconclusive, aSyn yeast inh -10%, ClpP mod -9%, Abeta rescue inactive, FUS yeast rescue inactive and TDP43 rescue 11%.
O=C(c1cc(-c2ccco2)nc2ccccc12)N1CCCC(C(F)(F)F)C1 (stereo not given) was read as Mm-Cpn inhibitor -7%, aSyn yeast inh -22%, ClpP mod 3%, Abeta rescue inactive, FUS yeast rescue inactive and TDP43 rescue 35µM*.
